Sampled rows, rich in hits. Any-hit rate of the full collection: about 14%.
Pf growth 96h: Primary qHTS for delayed death inhibitors of the malarial parasite plastid, 96 hour incubation; P. falciparum luciferase reporter growth, 96 h; Potency, µM (highest dose often 28.7 µM), actives largely listed as inhibitors; 320,000 compounds, 6.9% hits
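Luminescence readout: decreased luciferase signal marks inhibited growth of reporter-expressing P. falciparum in infected red cells (2% hematocrit, 0.05% parasitemia final), exposed to compound two generations (96 h, 37 C, 5% CO2).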
FBPA Giardia inh: qHTS Assay for Inhibitors of Fructose-1,6-bisphosphate Aldolase from Giardia Lamblia. A8B2U2. purified Giardia FBPA. Potency, µM (doses to about 59.6 µM), most hits filed as inhibitors. 290,000 compounds, 0.71% hits. AID 2451, 2010; also: nearly all actives have a fitted effect of over 55% in size
Target sequence (A8B2U2 whole entry, looked up): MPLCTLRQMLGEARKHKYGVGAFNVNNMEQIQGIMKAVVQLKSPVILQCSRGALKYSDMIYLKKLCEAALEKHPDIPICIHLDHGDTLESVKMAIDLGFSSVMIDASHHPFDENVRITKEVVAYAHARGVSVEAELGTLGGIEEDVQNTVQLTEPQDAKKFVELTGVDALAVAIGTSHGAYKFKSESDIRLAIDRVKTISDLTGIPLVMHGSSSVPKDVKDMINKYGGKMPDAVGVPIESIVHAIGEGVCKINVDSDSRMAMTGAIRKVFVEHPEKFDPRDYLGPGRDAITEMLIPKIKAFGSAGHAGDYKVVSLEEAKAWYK
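Giardia FBPA (40 nM reagent) was preincubated 10 min at RT with compound (up to 57.5 uM final), then substrate plus GAPDH/TPI/NAD/arsenate coupling system with diaphorase/resazurin was added; resorufin fluorescence (525/598 nm) was read after 20 min.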
Sm TGR inh: qHTS Assay for the Inhibitors of Schistosoma Mansoni Peroxiredoxins; purified TGR, DTNB reduction, TNB absorbance 405 nm; Potency, µM (top dose mostly 114 µM), actives largely listed as inhibitors; 360,000 compounds, 3% hits; Schistosoma mansoni thioredoxin glutathione reductase (TGR), Q962Y6; also: nearly all actives have a fitted effect of over 60% in size
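TGR 20 nM + NADPH 100 uM (dispensed conc.), cpd preinc 15 min RT; start with NADPH (500 uM addition) then DTNB (15 mM addition). Kinetic TNB absorbance, 405 nm filter. Four-parameter Hill fit across titration.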
HCMV antiviral: qHTS Assay for inhibitors of the human cytomegalovirus (HCMV) | HFF cells, HCMV-luciferase reporter, 72 h; hits give low values | activity change, negative = inhibition, % at 57.5 µM | 410,000 compounds, 4.5% hits | AID 1259415, 2018; in the data active = activity change below about -60%; inconclusive = no clear call, values can overlap the other calls; inactive = above about -39%
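Two-dose cell screen: HFF monolayers treated with compounds and infected with luciferase-expressing HCMV at 1 PFU/cell, 72 h at 37C, then lysed for luciferase measurement.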
Pf growth 48h: Primary qHTS for delayed death inhibitors of the malarial parasite plastid, 48 hour incubation; P. falciparum luciferase growth in erythrocytes, 48 h; 310,000 compounds, 5.9% hits; Potency, µM (highest dose often 28.7 µM), usual class: inhibitors
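Erythrocytes infected with P. falciparum carrying an integrated firefly luciferase reporter (2% hematocrit, 0.1% parasitemia final) were exposed to compounds in RPMI 1640 with 0.5% Albumax at 37 C, 5% CO2. Growth inhibition was scored as reduced luminescence.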
Numbers stand for hits; 0 = inactive; ? = inconclusive; - = no result shown; [ ] = remark or other dose. Unless noted, calls follow the shape of the dose curve; as a rule, active = well fitted curve in the direction sought with a large enough effect; inconclusive = small, poorly fitted or top-dose-only effect, or another doubt; inactive = no such curve, though single readings can be large; an effect the other way counts as inactive or inconclusive.

SMILES | Pf growth 96h | FBPA Giardia inh | Sm TGR inh | HCMV antiviral | Pf growth 48h
COc1ccccc1-c1noc(CCC(=O)NC2CCCC2)n1 | 2.6µM | - | 0 | 0 | 0
Cc1ccc(/C=C2\SC(=S)N(Cc3ccccc3)C2=O)o1 | 0 | 0 | ? | ? | ?
COC1/C=C/C=C(\C)Cc2cc(O)c(Cl)c(c2)N(C)C(=O)CC(OC(=O)C(C)C)C2(C)OC2C(C)C2CC1(O)NC(=O)O2 (centres undefined) | - | - | - | -91 | -
CCCN(C(=O)CSCc1ccccc1C)c1c(N)n(Cc2ccccc2)c(=O)[nH]c1=O | 0 | - | 0 | 0 | ?
O=[N+]([O-])c1ccccc1-c1cc(-c2ccccc2)on1 | - | - | - | 0 | -
O=C(Nc1cccc(Cl)c1Cl)C1CCCO1 (centres undefined) | ? | 0 | 0 | 0 | 0
COc1ccc(COC(=O)N/N=C2/C[C@@H](O)[C@@H](O)[C@@H]3[C@H]4C(=O)N(c5ccc(F)cc5F)C(=O)[C@@H]4CC[C@H]23)cc1 | - | 0[12.9 µM] | - | - | -
COc1ccc(-n2nnnc2SCC(=O)c2cc3ccccc3o2)cc1 | ? | 0 | 0 | 0 | 0
O=C1CC(N2CCOCC2)C(=O)N1Cc1ccc(N2CCCC2=O)cc1 (centres undefined) | 0 | 0 | 0[11.4 µM] | 0 | -
O=C(OCC(=O)N(C1CCCCC1)C1CCCCC1)c1ccc(O)cc1 | ? | 0 | 0 | 0 | 8.3µM
CCOC(=O)N1CCC(NC(=O)c2cc3c(-c4ccc(OC)c(OC)c4)nn(C)c3s2)CC1 | 9.3µM | 0 | 0 | 0 | ?
COc1cccc(NC(=O)CN2C(=O)CC(c3ccco3)Sc3ccccc32)c1 (centres undefined) | - | - | 0 | -105 | -
C/C(=N\Nc1ccc(S(=O)(=O)N2CCCCC2)cn1)c1cccc(Br)c1 | ? | - | 0 | 0 | 10µM
Cc1ccc(CN2C(=O)N/C(=C\c3ccc(-c4ccc(C(=O)O)cc4C)o3)C2=O)cc1 | ? | 0 | 0 | 0 | ?
CCCCn1c(N)c(N(CCOC)C(=O)COC(=O)CSc2cc(C)c3ccccc3n2)c(=O)[nH]c1=O | 0 | - | 0 | 0 | 0
Cc1ccc(S(=O)(=O)c2cnc3cc(C)nn3c2N)cc1 | 5.9µM | 0 | 0 | ? | 0
COc1cc2[nH]c(=S)nc(NCCc3ccc(S(N)(=O)=O)cc3)c2cc1OC | 0 | 0 | 14µM | 0 | 0
CCOc1cc(N2CCOCC2)c(OCC)cc1NC(=O)CCS(=O)(=O)c1ccc(Cl)cc1 | 7.38µM | ? | 0 | 0 | ?
Cc1cc(NC(=O)CCc2ccc(S(=O)(=O)N3CCOCC3)cc2)n(-c2ccccc2)n1 | ? | 0 | 0 | 0 | 13µM
O=C(O)CCCCCNC(=O)c1cccc(Br)c1 | 0 | 0 | 0 | 0 | 0
COc1cccc(C(=O)C2CCCN(C(=O)CCC3=NNC(=O)CC3)C2)c1 (centres undefined) | 0 | 0 | 0 | 0 | 0
Cc1ccc(S(=O)(=O)N2CCCc3cc(NS(=O)(=O)c4ccc(F)c(C)c4)ccc32)cc1 | - | - | 0 | -60 | -
Cc1ccc(OCC(=O)N2CCCC(CO)(CCOc3ccccc3)C2)cc1 (centres undefined) | 0 | - | 0 | 0 | 0
COCCOC(=O)c1c(C)n(C)c2ccc(OC(=O)c3c(OC)cccc3OC)cc12 | ? | 0 | 0 | 0 | 1.9µM
COc1ccccc1/C=C/c1nc(S(=O)(=O)c2ccccc2)c(N(C)C)o1 | ? | 0 | 10µM | 0 | ?
SMILES | Pf growth 96h | FBPA Giardia inh | Sm TGR inh | HCMV antiviral | Pf growth 48h
O=C1CC(N2CCC(O)(c3ccc(Cl)cc3)CC2)C(=O)N1Cc1ccc(N2CCCC2=O)cc1 (centres undefined) | - | 0 | 32µM | 0 | 9.3µM
COc1cccc(NC(=O)c2cnn(-c3ccccc3)c2-n2cccc2)c1 | - | - | 0 | -63 | -
Cc1ccc(CNC(=O)C2c3ccccc3C(=O)N3CCc4ccccc4C23)o1 (centres undefined) | ? | 0 | 5.6µM | 0 | 0
O=C(NCCOC12CC3CC(CC(C3)C1)C2)c1cccc(Br)c1 | 4.1µM | 0 | 0 | 0 | 9.3µM
CCN(CC)CCNC(=O)C(=O)NCC1OCCN1C(=O)c1ccc2c(c1)OCO2 (centres undefined) | 0 | 0 | 0 | - | 0
COc1ccc(-n2cnc3ccccc32)cc1 | - | 0 | 0 | -74 | 0
Oc1ccc2ccccc2c1CN1CC=C(c2ccccc2)CC1 | ? | 0 | 22µM | 0 | ?
COc1cccc(/C=C/C(=O)c2c(O)cc(C)oc2=O)c1O | 0 | 0 | 0 | -97 | -
CCC1(c2ccccc2)NC(=O)N(CC(=O)Nc2ccc(S(=O)(=O)NC3=NCCCCC3)cc2)C1=O (centres undefined) | 0 | - | 0 | 0 | ?
C=CCN1C[C@@H](C)N(C(c2ccc(C(=O)N(CC)CC)cc2)c2cccc(OC)c2)C[C@@H]1C (some centres undefined) | 0 | - | 0 | 0 | 1.7µM
CC(C)Oc1ccc(S(=O)(=O)N2CCCCC2)cc1NC(=O)CN1C(=O)NC(C)(C2CC2)C1=O (centres undefined) | 0 | - | 0 | 0 | ?
CCNC(=O)C1(C)CCN(Cc2cccc3ccccc23)C1 (centres undefined) | - | - | - | 0 | -
Cc1ccc(C(=O)CSc2nc(C)cc(=O)[nH]2)cc1 | 0 | - | 0 | 0 | 0
Cc1ccc2nc(/C(C#N)=C\c3ccc(N4CCCCC4)c([N+](=O)[O-])c3)[nH]c2c1 | ? | 0 | 0 | -62 | ?
Cc1cccn2c(CN(C)CCC3CCCCO3)c(C(=O)N3CCCCC3)nc12 (centres undefined) | 13µM | 0 | 0 | 0 | 0
CC(C)NC(=O)NNC(=O)c1cc(COc2cc(Cl)cc(Cl)c2)on1 | 0 | 0 | 0 | 0 | 0
C(#CCN1CCOCC1)COCCOC(c1ccccc1)c1ccccc1 | - | 0 | ? | 0 | ?
Cc1ccccc1CCNC(=O)C1CCN(S(=O)(=O)c2ccc(-n3cnnn3)cc2)CC1 | 13µM | 0 | 0 | 0 | ?
CCCCCCc1cc2cc(-c3nnc(-c4cccc(Cl)c4)o3)c(=O)oc2cc1O | - | - | 0 | 0 | -
N=C1/C(=C\c2coc3ccccc3c2=O)C(=O)N=C2SC(c3ccncc3)=NN12 | ? | 0 | 0 | 0 | ?
Nc1cc(Cl)nc(N/N=C/c2ccccc2[N+](=O)[O-])n1 | 6.6µM | 0 | 0 | 0 | 0
CC1(C)C2CC=C(/C=N/NC(=S)Nc3cccnc3)C1C2 (centres undefined) | ? | 0 | 0 | 0 | ?
C(#CCN1CCOCC1)COCc1ccccc1 | 10µM | 0 | 0 | 0 | 0
Cc1ccc2nc(SC(C)C(=O)Nc3cccc([N+](=O)[O-])c3)[nH]c2c1 (centres undefined) | ? | 0 | 0 | -67 | ?
CCOc1ccc(C=C2C(=O)NC(=S)NC2=O)cc1OCC | - | - | - | 0 | -
SMILES | Pf growth 96h | FBPA Giardia inh | Sm TGR inh | HCMV antiviral | Pf growth 48h
Cc1cc(C(=O)O)ccc1-c1ccc(/C=C2\NC(=O)N(Cc3ccccc3Cl)C2=O)o1 | 0 | ? | 50.1µM | - | 0
CCOc1cc2c(cc1O)C(=NOC)CC1C2CCC2(C)C(O)CCC12 (centres undefined) | - | - | - | -72.6 | -
Cc1cccc(-c2nc3ccc(C(=O)N4CCC5(CC4)OCCO5)cc3nc2-c2cccc(C)c2)c1 | ? | - | 0 | 0 | 10µM
O=C(Nc1ccncc1)Nc1ccc(Cl)cc1 | 0 | 0 | 0 | -72.2 | 5.22µM
COC(=O)/C(C#N)=C(/Nc1ccc(F)c(Cl)c1)C(F)(F)F | 0 | 0 | 0 | 0 | 0
Cc1ccc2nc(SCC(=O)Nc3cc([N+](=O)[O-])ccc3F)[nH]c2c1 | 0 | 0 | 0 | -91 | 0

Bioassay records deposited in PubChem by National Center for Advancing Translational Sciences (NCATS).
